# Screening data deposited in PubChem BioAssay by National Center for Advancing Translational Sciences (NCATS).
# Nrf2 block: blocks Nrf2 signaling; A549 ARE-Fluc reporter, luciferase luminescence, 18-24 h; Potency, µM (titrated, usually from 46 µM), for inactives: at the top dose activity change, negative = inhibition, most hits filed as inhibitors; hit rate 2.1% among 360,000; AID 504444; note: % is set by controls: 0 for no effect and ±100 for the full control effect; nearly all actives have a fitted effect of over 60% in size
#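 Cells were seeded and rested 2 h, then exposed to compounds for 18-24 h. CellTiter-Fluor was read first as a viability measure. BugLite was added 15 min before the final luminescent read of ARE-luciferase activity in A549 cells.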
# Epigenetic reg: epigenetic control regulation, reporter derepression | murine LDR cells, GFP reporter derepression, 30 h | Potency, µM (titrated, usually from 53.9 µM), for the others: at the top dose GFP activation, most hits filed as activators | hit rate 0.2% among 280,000; note: % of control where 0% means no effect; nearly all actives have a fitted effect of over 60% in size
#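 Readout is the number of GFP-expressing murine LDR cells, counted by cytometry following washing. Cells were treated with compound for 30 h at 37 C; the stably integrated CMV-GFP locus is normally silent.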
# PINK1 modulator: modulators of PINK1 expression; PINK1 immunofluorescence, high-content cytometry, 24 h; Potency, µM (series often up to 76.6 µM), without a hit: at the top dose activation (PINK1 increase), actives largely listed as activators; hit rate 0.2% among 410,000; AID 624263; active = well fitted activation curve with a large enough effect; inconclusive = small, poorly fitted or top-dose-only effect; cell line not stated here; note: % of control where 0% means no effect; nearly all actives have a fitted effect of over 65% in size
#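 Stable cell line treated 24 h with compounds at 5 concentrations (CCCP controls), then fixed and immunostained for PINK1 plus nuclear and cell stains; PINK1 immunofluorescence quantified by laser-scanning microplate cytometry.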
# Nrf2 ARE act: activates Nrf2 signaling; hit rate 0.31% among 410,000; Potency, µM (highest dose often 46.1 µM), for the others: top-dose activation, actives largely listed as activators; AREc32 ARE-luciferase reporter (MCF7-derived line), luminescence, 24 h; note: % of control where 0% means no effect; nearly all actives have a fitted effect of over 65% in size
#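 Nrf2 activation is followed as ARE-luciferase induction in the AREc32 line after one day of compound treatment; luminescence is read with Steady-Glo.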
# A549 viability: A549 cytotoxicity, counter-screen for Nrf2 inhibitors; hit rate 0.16% among 390,000; Potency, µM (titrated, usually from 46 µM), without a hit: at the highest dose activity change, negative = cytotoxicity, actives largely listed as inhibitors; A549 ARE-Fluc cells, CellTiter-Fluor viability, 18-24 h; note: % is set by controls: 0 for no effect and ±100 for the full control effect
#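 A549 ARE-Fluc cells in 5% FBS OPTI-MEM, 5000 cells/well, rested 2 h then exposed to compounds in concentration-response for 18-24 h at 37 °C. Viability by CellTiter-Fluor fluorescence (Ex 405/Em 525) after 30 min; luciferase luminescence (BugLite, 15 min, RT) read afterwards.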
# * hit, by the source's call; ? = inconclusive; nt = no result given; [ ] = dose if it differs, or a comment. In the library only some 2.4% were active in any assay of this set; here they are far more common. Unless noted, calls come from the whole dose curve; as a rule, active = well fitted curve in the direction sought with a large enough effect; inconclusive = small, poorly fitted or top-dose-only effect, or another doubt; inactive = no such curve, though single readings can be large; an effect the other way counts as inactive or inconclusive. Potency is the fitted concentration of half-maximal effect.
SMILES,Nrf2 block,Epigenetic reg,PINK1 modulator,Nrf2 ARE act,A549 viability
Cc1ccc(C(=O)NCc2cccnc2)cc1S(=O)(=O)N1CCCCCC1,8.2µM*,nt,4%,0%,-4%
Cc1cccc2nc(-c3ccccn3)c(Nc3ccccc3)n12,10µM*,-1%,?,4%,-26%
COc1ccc(C2=Nn3c(nnc3-c3ccccc3Cl)SC2)cc1OCC1CC1,21µM*,nt,18%,-2%,?
CCOc1ccc(CCNC(=O)CCN2N=C(c3ccc(OC)cc3)CCC2=O)cc1OCC,nt,-1%,0%,3%,4%
COc1ccc2nc(NC(=O)c3ccc([N+](=O)[O-])o3)sc2c1,?,nt,0%,?,-20%
Cc1ccc(C(=O)N/N=C/c2ccc([N+](=O)[O-])s2)cc1,16µM*,1%,2%,-4%,?
O=S(=O)(Nc1nc2ccccc2nc1N1CCc2ccccc2C1)c1ccc(Cl)cc1,?,-1%,16µM*,29%,-12%
C=CCN(c1ccccc1OC)S(=O)(=O)c1cccc(C(=O)OCC(=O)c2c(N)n(C)c(=O)n(C)c2=O)c1,21µM*,nt,3%,3%,1%
COc1cccc(-c2ccnc(-n3ncc(C(=O)NCc4cccnc4)c3C3CC3)n2)c1,nt,nt,0%,nt,nt
CCNCc1ccc(OCc2cccs2)c(OCC)c1,4%,0%,1%,5%,32%
Cc1ccc(NS(=O)(=O)c2ccc3c(c2)N(C)C(=O)CC(=O)N3C)cc1Cl,?,-3%,3%,4%,-4%
CCc1cc(C(=O)NCc2c(C)ncc3c2CCN(C(=O)C2=CCCC2)C3)no1,nt,nt,0%,nt,nt
Cc1ccc(CSc2nccc(-c3c(C)nc4ccccn34)n2)cc1,8.2µM*,0%,3%,0%,-20%
Cn1c(=O)c2c(ncn2CC(=O)Nc2cc(Cl)c(Cl)cc2Cl)n(C)c1=O,nt,0%,nt,nt,nt
O=C1C=CC(=O)N1Cc1ccncc1,14%,nt,3%,0%,-1%
O=C(NCC1CCCO1)c1ccc([N+](=O)[O-])o1 (stereo unspecified),0%,nt,-1%,10µM*,-7%
CCNC(=O)CSc1nc2cc(S(=O)(=O)Nc3ccc(OC)cc3)ccc2o1,9%,nt,2%,2%,1%
NC(=O)C1CCN(c2nc(C3CC3)nc3c2nnn3Cc2ccccc2Cl)CC1,?,0%,11µM*,0%,-2%[1.84 µM]
CCOC(=O)c1ccccc1N/C=C/C(=O)c1cccs1,?,-2%,1%,6.3µM*,-3%
CNc1ccc(/C=C/c2ccnc3ccccc23)cc1,nt,nt,2%,nt,nt
CCN(CC)C1CCN(C(=O)c2cnn(-c3nccc(-c4ccco4)n3)c2C(C)C)C1 (stereo unspecified),nt,nt,0%,nt,nt
Cn1c(=O)c2c(nc(Br)n2Cc2ccccc2Cl)n(C)c1=O,nt,3%,0%,-1%,-1%
O=C1c2cccc(OCc3ccc(F)cc3)c2CCN1Cc1ccc(F)cc1,16µM*,-1%,13%,0%,-5%
Cc1ccn2c(-c3csc(NCc4ccco4)n3)c(C)nc2c1,23µM*,-1%,1%,4%,-17%
CCc1cccc(C)c1NC(=O)CSc1nnc(-c2cc3cc(Br)ccc3o2)n1CC,16µM*,-1%,-2%,0%,?
SMILES,Nrf2 block,Epigenetic reg,PINK1 modulator,Nrf2 ARE act,A549 viability
Cc1nnc(NC(=O)C2CCN(S(=O)(=O)c3cc([N+](=O)[O-])ccc3Cl)CC2)o1,-5%,nt,0%,19%,1%
Cc1ccc(N=C2NC(=O)/C(=C/c3cn(C)c4ccccc34)S2)cc1C,23µM*,8%,5%,0%,-19%
Cc1cn([C@@H](CCCCNC(=O)OC(C)(C)C)C(=O)NCCCCCCCCCCC(=O)N2CCN(C(=O)OC(C)(C)C)CC2)nn1,10µM*,nt,4%,-1%,16µM*
COc1ccc(-n2nnnc2-c2cnc(N3CCCC3)nc2C(F)(F)F)cc1,18µM*,-2%,5%,4%,-24%
CCOc1ccccc1Nc1ccc2cc(S(=O)(=O)N3CCCCC3)ccc2n1,?,0%,6%,1%,-4%
CCOC(=O)c1ccc(N2C(=O)c3n[nH]c(C)c3C2c2ccccc2OC)cc1 (stereo unspecified),8.2µM*,0%,-1%,5%,-2%
CCOc1ccc(-n2c(-c3ccc(Br)cc3)c[n+]3c2CCCCC3)cc1,?,-3%,?,1%,-14%
O=C(NCCCn1ccnc1)c1cc2nc(-c3ccc(Br)cc3)cc(C(F)(F)F)n2n1,21µM*,-1%,0%,2%,?
CCOC(=O)Nc1ccc2c(CN3C(=O)NC(CC)(CC)C3=O)cc(=O)oc2c1,15%,-6%,-2%,0%,-1%
COCC(=O)Nc1cc(C(=O)NC2Cc3ccccc3C2)cc2nc(-c3cccnc3)n(C)c12,nt,nt,1%,nt,nt
COc1cc(/C=C2\SC(=S)N(CC(=O)NC3=NCCS3)C2=O)cc(OC)c1OC,-4%,?,28µM*,3%,1%
O=C(NCc1ccncc1)c1cccc(S(=O)(=O)Nc2ccc(SC(F)F)cc2)c1,15µM*,nt,25%,0%,-21%
COc1ccc(-c2noc(CCC(=O)Nc3cccnc3)n2)cc1,5%,nt,3%,-1%,-2%
O=S(=O)(Nc1cccc2cccnc12)c1cccs1,18µM*,nt,3%,nt,?
CCOC(=O)C1CCCN(C(=O)c2cnn(-c3ncc4c(n3)-c3ccccc3CC4)c2C)C1 (stereo unspecified),nt,nt,0%,nt,nt
CC(Oc1ccccc1)C(=O)Nc1ccc(C(N)=O)cc1 (stereo unspecified),nt,-2%,6%[38.3 µM],0%,10%
O=C(CSc1nc(-c2ccc(Cl)cc2)cs1)Nc1cccc([N+](=O)[O-])c1,16µM*,0%,3%,19%,-21%
CCOC(=O)c1ccc(N2C(=O)c3n[nH]c(-c4ccco4)c3C2c2ccccc2OC)cc1 (stereo unspecified),26µM*,4%,1%,-3%,-21%
COc1ccc(C2Nc3ccccc3C(=O)N2Cc2cccc(C(F)(F)F)c2)cc1COc1ccc(NC(C)=O)cc1 (stereo unspecified),?,nt,nt,nt,-15%
CC(=O)c1c(C)[nH]c(C(=O)OCc2ccccc2)c1C,?,1%,0%,16%,4%
Oc1ccccc1-c1nc(NCc2cccnc2)c2ccccc2n1,12µM*,0%,1%,-2%,?
